# Compound activity: PubChem BioAssay, National Center for Advancing Translational Sciences (NCATS)
# MARV entry inh: inhibitors of Marburg virus binding or cell entry; Marburg virus pseudotyped entry inhibition, cell reporter; Potency, µM (highest dose often 37.8 µM), inactives show top-dose activity change, negative = inhibition, usual class: inhibitors; hit rate 1.8% among 300,000; AID 540276; calls by dose curve; tested in HEK293 cells; note: potency is the fitted concentration of half-maximal effect; % is set by controls: 0 for no effect and ±100 for the full control effect
# CHX counter: counter-screen hit for Shiga toxin inhibitors, cycloheximide; cell reporter, cycloheximide protein synthesis inhibition counterscreen; max response, %; hit rate 12% among 300,000; AID 2314; in the data active = max response mostly above about 13%, no sharp cut-off; inactive = mostly below about 14%; note: read at 38.3 µM for the half of the compounds with a filed dose; 0% is about no effect
# Shiga toxin inh: inhibitors of Shiga toxin in Vero cells; Vero cells, Shiga toxin protein synthesis inhibition reporter; inhibition, % at 38.7 µM; hit rate 9.2% among 290,000; AID 2315; in the data active = inhibition mostly above about 28%, no sharp cut-off; inactive = mostly below about 43%; note: 0% is about no effect
# LASV entry inh: Lassa virus entry inhibition. Lassa virus pseudotype entry inhibition, cell reporter. Potency, µM (doses to about 37.9 µM), inactives show at the highest dose activity change, negative = inhibition, actives largely listed as inhibitors. hit rate 1.2% among 300,000. AID 540256; calls by dose curve; tested in HEK293 cells; note: potency is the fitted concentration of half-maximal effect; % is set by controls: 0 for no effect and ±100 for the full control effect; nearly all actives have a fitted effect of over 50% in size
# AMA1 RON2 block: inhibitors of Plasmodium falciparum AMA1-RON2 interaction. hit rate 0.2% among 360,000. Potency, µM (top dose mostly 58.2 µM), for inactives: at the top dose activity change, negative = inhibition, hits mostly inhibitors. AlphaScreen AMA1-biotinylated RON2 peptide binding. AID 720542; active = well fitted inhibition curve with a large enough effect; inconclusive = small, poorly fitted or top-dose-only effect; inactive = no such curve, though single readings can be large or run the other way;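 note: potency is the fitted concentration of half-maximal effect; 0% = vehicle wells and -100% = peptide control; nearly all actives have a fitted effect of over 45% in size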
#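 AMA1 (3D7) with his tag at 25 nM final met compounds first, then biotinylated RON2 peptide at 25 nM; detection used donor plus acceptor beads, 10 µg/mL apiece, read by AlphaScreen after 30 min at room temperature.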
# * marks the source's active call; other numbers are inactive results; ? = inconclusive; · = not tested or not shown; [ ] = another dose, or the depositor's remark. This excerpt belongs to a sample that is enriched for hits.
SMILES,MARV entry inh,CHX counter,Shiga toxin inh,LASV entry inh,AMA1 RON2 block
Clc1ccc(OCc2nnc3n2N=C(c2ccc4c(c2)OCCO4)CS3)c(Cl)c1,?,15*,15,?,10%
Cc1ccc(-c2nn3c(C)nnc3s2)cc1NC(=O)C(C)C,·,11,29,·,12%
Cc1ccc(O)c(NC(=O)c2cc(-c3ccc(F)cc3)on2)c1,?,41*,41,13%[46.1 µM],-12%
COCCCN1CN=C(Nc2nc3ccccc3o2)NC1,1%,40*,61*,15%,0%
CCn1cc(S(=O)(=O)Nc2cc(C(=O)OC)ccc2C)cn1,?,2,-1,?,2%
COc1ccc(Br)cc1CNC(=O)Cc1cccs1,?,21*,6,5%,16%
CN(C)C(=O)OCc1c(-c2ccccc2)ncc2ccccc12,·,·,·,·,6%
Cc1cccc(N2CCN(C(=O)CC(NC(=O)c3ccccc3Cl)c3ccccc3)CC2)c1C (stereo not given),12µM*,0,-3,?,7%
CCc1cccc(NC(=O)CN(C)S(=O)(=O)c2ccc3c(c2)n(C)c(=O)c(=O)n3C)c1,-4%[46.1 µM],·,·,13%[46.1 µM],·
Cc1cc(O)c(C(=O)Cc2csc(C)n2)c(O)c1,·,39*,83*,·,6%
Cc1nnc(SCC(=O)Nc2nc(-c3ccc(F)cc3)cs2)[nH]c1=O,?,21*,45,-11%[46.1 µM],-8%
CC(NC(=O)/C=C/c1ccc(Br)cc1)c1ccccc1 (stereo not given),?,1,-13,15µM*,-5%
Cc1cc(C(=O)N/N=C/C=C/c2ccccc2[N+](=O)[O-])c(C)o1,?,4,24,?,18%
O=C(CSCc1c(F)cccc1F)Nc1ccccc1,?,54*,116*,-3%[46.1 µM],-3%
CC(C)(C)c1ccc(C(=O)N2CCC2(C)C(=O)Nc2cccc3ncccc23)cc1 (stereo not given),·,·,·,·,5%
COCC(=O)/C=C1\Sc2ccccc2N1C,23%,7,18,-2%,1%
COc1ccc(C(=O)NC(=S)Nc2nc(C)cc(C)n2)cc1Br,1%[46.1 µM],21*,3,5%[46.1 µM],38%
CCN(CC)C(=O)COC(=O)c1ccc(C)c(NC(=O)c2ccco2)c1,-7%[46.1 µM],6,21,16%[46.1 µM],-2%
Clc1ccc(-c2nc3ccccc3[nH]2)cn1,16%[46.1 µM],23*,31,-1%,-3%
O=C(N/N=C/C(Br)=C/c1ccccc1)c1ccc([N+](=O)[O-])cc1,·,11,4,·,2%
O=C(NC(=S)Nc1ccc(CN2CCOCC2)cc1)c1cccc([N+](=O)[O-])c1,-9%,5,7,13%,15%
C=CCN1C=CC(=O)[C@@H](OC(=O)Nc2ccc(Br)cc2)[C@H]1c1ccccc1Br,·,·,·,·,4%
COc1ccc(C(=O)c2sc(Nc3ccccc3)c(C(=O)Nc3ccc(OC)c(OC)c3)c2N)cc1,1%,12,24,-23%,-7%
O=C(CNc1ccc(F)cc1)c1ccccc1,?,23*,52,8%,-15%
CCN(CC)c1ccc(C(=O)OCC(=O)Nc2sccc2C#N)cc1,-2%,27*,39*,?,10%
SMILES,MARV entry inh,CHX counter,Shiga toxin inh,LASV entry inh,AMA1 RON2 block
CCCCCCCCCCCCC/C=C/[C@@H](O)[C@H](CO)NC(=O)CCCCC,·,2,21,·,·
O=C(NN=Cc1ccc2c(c1)OCO2)c1ccncc1,21%,·,·,35%,22%
CC(=O)Oc1ccc(Cl)cc1/C=C/c1ccc2ccccc2n1,?,37*,76*,?,1%
CCc1cccc(C)c1NC(=O)Cn1c(=O)cc(C(F)(F)F)c2c(C)nn(C)c21,·,·,·,-13%[46.1 µM],·
CC(=O)N1C[C@@H](CO)[C@@H](N(C)C(=O)C2CCCCC2)C[C@H]1c1ccccc1,·,·,·,·,43%
O=C(NN1C(=O)/C(=C/C=C/c2ccccc2)SC1=S)c1ccncc1,0%[46.1 µM],26,21,-22%[46.1 µM],3%
CC(C)COC(=O)N1CCCCC1c1cc(C(=O)NCc2ccccc2)no1 (stereo not given),·,·,·,·,5%
O=C(COC(=O)c1ccc(Cl)nc1)NCCc1ccccc1,·,·,·,·,6%
O=C(Nc1ccccc1NC(=O)NC1CCCCC1)NC1CCCCC1,4.6µM*,27*,35,13µM*,7%
CC(NC(=O)c1ccc2nc[nH]c2c1)c1ccccc1 (stereo not given),?,-2,-9,1%,22%
CCN(c1ccccc1)S(=O)(=O)c1ccc(NC(=O)c2cc(=O)c3ccc(C)c(C)c3o2)cc1,19%[46.1 µM],·,·,15%[46.1 µM],·
COc1ccc(C(=O)Nn2c(SCC(=O)NC3CCCC3)nc3ccccc3c2=O)cc1,?,69*,46,?,-12%
